Counter-ions that a name gives are not always drawn.

The assay deals with A549. Description: Euclidean distance of Cell Painting phenotypic profile (signed KS, 77 features) to DMSO centroid (dimensionless distance); 5 or 10 uM (library dependent); higher = stronger phenotypic change vs DMSO (phenoactivity). The following applies: 48 h. The method in brief: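 Five cancer lines, together with a healthy fibroblast line, received library compounds for 48 h at a library-dependent 10 or 5 uM and 0.1% DMSO final. Harmony then derived 77 features from confocal 20X images (9 fields/well) of the stained cells, scoring each as a signed Kolmogorov-Smirnov statistic against same-plate vehicle wells. After plate-position correction, correlation weighting and replicate averaging at the top dose, phenoactivity was taken as each profile's Euclidean distance to the median vehicle profile.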
`CN(C)CCCOc1nn(Cc2ccccc2)c2ccccc12` [Benzydamine HCl] returned an Euclidean distance of 0.962.

For `CC(=O)NCCCS(=O)(=O)O` [Acamprosate Calcium], the Euclidean distance was determined as 0.371.

In turn, `CNC(=O)c1cc(Oc2ccc(NC(=O)Nc3ccc(Cl)c(C(F)(F)F)c3)cc2)ccn1` [Sorafenib] yielded an Euclidean distance of 2.51.

The compound `C#Cc1cccc(Nc2ncnc3cc4c(cc23)OCCOCCOCCO4)c1` [Icotinib] yielded an Euclidean distance of 1.46.

Compound `Cc1cc([C@@H](C)Nc2ccccc2C(=O)O)c2nc(N3CCOCC3)cc(=O)n2c1` had an Euclidean distance of 1.82.

In the case of `CO/N=C(\C(=O)N[C@@H]1C(=O)N2C(C(=O)OCOC(=O)C(C)(C)C)=C(/C=C\c3scnc3C)CS[C@H]12)c1csc(N)n1` [Cefditoren Pivoxil], the Euclidean distance was 0.732.

Compound `CC[C@@H](C)Nc1cc(C(=O)N[C@H]2C[C@H]3CC[C@@H](C2)N3c2ccc(C(=O)C3CC3)cn2)c(C)cc1C(N)=O` yielded an Euclidean distance of 3.1.

`CC(C)NCC(O)COc1ccc(CCOCC2CC2)cc1` (stereo not given) [Betaxolol] returned an Euclidean distance of 0.384.

Compound `COc1cc2c(cc1OC)[C@@H](Cc1cc(OC)c(OC)c(OC)c1)[N+](C)(CCCOC(=O)CC/C=C/CCC(=O)OCCC[N+]1(C)CCc3cc(OC)c(OC)cc3[C@H]1Cc1cc(OC)c(OC)c(OC)c1)CC2` (stereo not given in full) [Mivacurium chloride] gave an Euclidean distance of 1.

For the compound `O=C(CCc1ccc(O)cc1)c1c(O)cc(O)cc1O[C@@H]1O[C@H](CO)[C@@H](O)[C@H](O)[C@H]1O` [Phlorizin], the Euclidean distance turned out to be 1.18.

The compound `Nc1nc2c(ncn2COCCO)c(=O)[nH]1` [Aciclovir] registered an Euclidean distance of 1.17.

Take `CCCCC(O)c1ccccc1` (stereo not given) [Fenipentol]: the Euclidean distance was found to be 1.44.

For `COc1ccc(CCc2nc3cc(-c4c(C)noc4C)ccc3n2C[C@H](C)N2CCOCC2)cc1Cl`, the Euclidean distance is 1.55.

`CCCC(=O)Nc1ccc(OCC(O)CNC(C)C)c(C(C)=O)c1` (stereo not given) [Acebutolol HCl] registered an Euclidean distance of 0.8.

`CCn1c(N)c(C(=O)NC)c(=O)c2ccc(C#CC(C)(O)COC)nc21` (stereo not given) came in with an Euclidean distance of 0.765.

In the case of `Cc1onc(-c2c(F)cccc2Cl)c1C(=O)N[C@@H]1C(=O)N2[C@@H]1SC(C)(C)[C@@H]2C(=O)O` [Flucloxacillin sodium], the Euclidean distance was 0.772.

In turn, `CCCC(=O)O[C@]1(C(=O)COC(C)=O)CC[C@H]2[C@@H]3C[C@H](F)C4=CC(=O)C=C[C@]4(C)[C@@]3(F)[C@@H](O)C[C@@]21C` [Difluprednate] displayed an Euclidean distance of 2.5.

In turn, `C=CC(=O)N1CCC([C@@H]2CCNc3c(C(N)=O)c(-c4ccc(Oc5ccccc5)cc4)nn32)CC1` [Zanubrutinib (BGB-3111)] had an Euclidean distance of 1.45.

`Cc1cccc(Nc2ccccc2C(=O)O)c1C` [Mefenamic Acid] came in with an Euclidean distance of 0.521.

On to `CN1CCN(c2cc3c(cc2F)c(=O)c(C(=O)O)cn3-c2ccc(F)cc2)CC1` [Difloxacin hydrochloride], for which the Euclidean distance turned out to be 0.685.

With `COc1cc(OC)c(C(=O)CCCN2CCCC2)c(OC)c1` [Buflomedil HCl], the Euclidean distance was found to be 1.05.

In turn, `O=c1c(O)c(-c2ccc(O)cc2)oc2cc(O)cc(O)c12` [Kaempferol] registered an Euclidean distance of 0.589.

With `O=C(O)[C@H](O)Cc1ccc(O)c(O)c1` [Danshensu], the Euclidean distance is 1.33.

`CC(C)Cn1cnc2c(N)nc3ccccc3c21` [Imiquimod] showed an Euclidean distance of 1.15.

Turning to `CN(C)CCC(c1ccc(Br)cc1)c1ccccn1` (stereo not given) [Brompheniramine hydrogen maleate], the Euclidean distance amounted to 0.63.

As for `CC1=C(/C=C/C(C)=C/C=C/C(C)=C/C(=O)Nc2ccc(O)cc2)C(C)(C)CCC1` [Fenretinide], the Euclidean distance stood at 2.87.

The compound `CC(=O)OCC(=O)[C@H]1CC[C@H]2[C@@H]3CCC4=CC(=O)CC[C@]4(C)[C@H]3CC[C@]12C` [Deoxycorticosterone acetate] registered an Euclidean distance of 0.852.

`CCCCc1oc2ccccc2c1C(=O)c1cc(I)c(OCCN(CC)CC)c(I)c1` [Amiodarone HCl] came in with an Euclidean distance of 1.84.

In turn, `Cc1cc(C#N)cc(C)c1Oc1nc(Nc2ccc(C#N)cc2)nc(N)c1Br` [Etravirine (TMC125)] registered an Euclidean distance of 2.85.

In the case of `Cc1c(C(=O)NN2CCCCC2)nn(-c2ccc(Cl)cc2Cl)c1-c1ccc(I)cc1`, the Euclidean distance is 1.17.

In the case of `OC(c1cc(C(F)(F)F)nc2c(C(F)(F)F)cccc12)C1CCCCN1` (stereo not given) [Mefloquine HCl], the Euclidean distance came to 2.49.

Regarding `Nc1ccn([C@@H]2O[C@H](CO)[C@@H](O)[C@@H]2O)c(=O)n1` [Cytarabine], the Euclidean distance was found to be 2.79.

In turn, `Cc1cc(O)c(C(=O)N[C@@H](C(=O)N[C@@H]2C(=O)N3C(C(=O)O)=C(CSc4nnnn4C)CS[C@H]23)c2ccc(O)cc2)cn1` [Cefpiramide sodium] gave an Euclidean distance of 1.35.

`CC/C(=C(\c1ccc(O)cc1)c1ccc(OCCNC)cc1)c1ccccc1` [Endoxifen HCl]: the Euclidean distance turned out to be 3.39.

In the case of `CNC[C@H](O)c1cccc(O)c1` [Phenylephrine HCl], the Euclidean distance was determined as 0.809.

Regarding `COc1cc2c(cc1OC)C(=O)C(CC1CCN(Cc3ccccc3)CC1)C2` (stereo not given) [Donepezil], the Euclidean distance is 1.25.

In the case of `COc1ccc(-c2nc(N3CCOCC3)c3sc(CN(C)c4ncc(C(=O)NO)cn4)cc3n2)cn1`, the Euclidean distance is 4.27.

In the case of `CCCc1nc(C(C)(C)O)c(C(=O)O)n1Cc1ccc(-c2ccccc2-c2nnn[nH]2)cc1` [Olmesartan], the Euclidean distance was determined as 0.9.

For the compound `O=C1C[C@@H](c2ccc(O)cc2)Oc2cc(O)cc(O)c21` [Naringenin], the Euclidean distance was 1.06.

Take `CC[C@@]1(O)C(=O)OCc2c1cc1n(c2=O)Cc2cc3c(CN(C)C)c(O)ccc3nc2-1` [Topotecan]: the Euclidean distance worked out at 4.25.

The values are drawn from the supplement of paper PMC10127200.
